# Assay results published in PubChem BioAssay (Tox21).
# Values joined by “and” are separate entries in the source; they are usually repeats but may differ in a detail not shown here. Equal values may be shown once. Results filed as inconclusive are left out. Some structures have more than one record in an assay (separate samples or runs), and their calls can disagree. Active and inactive are the calls of the source. Unless noted, calls follow the shape of the dose curve; as a rule, active = well fitted curve in the direction sought with a large enough effect in the repeat runs; inconclusive = weak or mixed curves; inactive = no such curve, though single readings can be large; an effect the other way counts as inactive or inconclusive.
# Tested on: not listed separately
# Test: qHTS assay to identify small molecule agonists of the androgen receptor (AR) signaling pathway in the presence of an antagonist - cell viability counter screen (AID 1259379); also: nearly all actives have a fitted effect of over 25% in size; also: potency is read from the fitted curve at half-maximal effect;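 as to activity change, negative = cytotoxicity: MDA-kb2 human breast cancer cells carrying an MMTV luciferase reporter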
# Details: MDA-kb2 viability, CellTiter-Fluor, 16 h; series mostly up to 92.4 µM; activity change, negative = cytotoxicity: at the top concentration
# How it was run: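 Nilutamide-containing (3.0uM final) MDA-kb2 cultures, 3,000 cells/well, were treated with compounds across 15 concentrations. After 16 hr at 37C with no CO2, cell viability was determined by CellTiter-Fluor fluorescence in the luciferase assay wells.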
# % is scaled to controls: 0 for no effect and ±100 for the full control effect.
Structure (SMILES),"activity change, negative = cytotoxicity",Potency
c1cc2ccc3cccc4ccc(c1)c2c34,0.012% (inactive),
BrCC(Br)C1CCC(Br)C(Br)C1 (stereo not given),0.284% (inactive),
CCCCN=C=O,-0.882% (inactive),
CCOP(=O)(OCC)Oc1ccc([N+](=O)[O-])cc1,-12.1% (inactive),
CC(C)O.CC(C)O.OCCN(CCO)CCO.OCCN(CCO)CCO.[Ti],-2.22% (inactive),
COc1nn(C(=O)NS(=O)(=O)c2ccccc2OC(F)(F)F)c(=O)n1C,2.49% (inactive),
CCOS(C)(=O)=O,2.36% (inactive),
Nc1nc(N)nc(N)n1,0.366% (inactive),
CCCCN(N=O)C(=N)N[N+](=O)[O-],-1.37% (inactive),
Cc1ccc(-c2c(Cl)nc(C#N)n2S(=O)(=O)N(C)C)cc1,,48.5 µM (active)
CCCC(Cn1cncn1)c1ccc(Cl)cc1Cl (stereo not given),-14.7% (inactive),
O=Cc1ccc(Cl)cc1Cl,0.707% (inactive),
CCCCc1c(C)nc(NCC)nc1OS(=O)(=O)N(C)C,-12.6% (inactive),
CCCCOC(=O)c1ccccc1C(=O)OCc1ccccc1,,inactive
CC1C(=O)C[C@]2(C(C)C)C[C@H]12 (stereo not given in full),4.3% (inactive),
CCOC(=O)CBr,-0.203% (inactive),
CCn1cc[n+](C)c1,,inactive and 27.6 µM (active)
O=C(O)c1ccccc1C(=O)Nc1cccc2ccccc12,0.44% (inactive),
C/C(=C\c1ccccc1)[N+](=O)[O-],,24.3 µM (active)
CN1C[C@H](CNC(=O)OCc2ccccc2)C[C@@H]2c3cccc4c3c(cn4C)C[C@H]21,-6.67% [at 42.5 µM] (inactive),
C=COC(C)=O,-1.77% (inactive),
Clc1cccc2ccccc12,1.22% (inactive),
O=S(=O)(Cl)c1ccccc1,1% (inactive),
CC(C)(CCl)C(=O)Cl,-4.98% (inactive),
CO/N=C(/C(=O)OC)c1ccccc1COc1ccccc1C,,54.5 µM (active)

# Tested on: not listed separately
# Test: qHTS assay to identify small molecule agonists of the estrogen receptor beta (ER-beta) signaling pathway - cell viability counter screen (AID 1259380); also: nearly all actives have a fitted effect of over 30% in size; also: potency is read from the fitted curve at half-maximal effect
# Details: ER-beta-bla HEK293T viability, CellTiter-Glo luminescence, 16 h; series mostly up to 92.4 µM; activity change, negative = cytotoxicity: at the top concentration
# How it was run: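 Steps: plate ER-beta-UAS-bla HEK293T cells, rest 6 hr; add compounds in DMSO; incubate 16 hr at 37C, 5% CO2; add FRET substrate 2 hr; add CellTiter-Glo, wait 30 min at room temperature; read luminescence.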
Structure (SMILES),Potency,"activity change, negative = cytotoxicity"
c1cc2ccc3cccc4ccc(c1)c2c34,32.1 µM (active),
BrCC(Br)C1CCC(Br)C(Br)C1 (stereo not given),,-8.45% (inactive)
CCCCN=C=O,,12% (inactive)
[CH3][Sn]([CH3])([Cl])[Cl],inactive,
CCOP(=O)(OCC)Oc1ccc([N+](=O)[O-])cc1,inactive,
CC(C)O.CC(C)O.OCCN(CCO)CCO.OCCN(CCO)CCO.[Ti],,9.14% (inactive)
COc1nn(C(=O)NS(=O)(=O)c2ccccc2OC(F)(F)F)c(=O)n1C,,0.438% (inactive)
CCOS(C)(=O)=O,,1.94% (inactive)
Nc1nc(N)nc(N)n1,,7.56% (inactive)
CCCCN(N=O)C(=N)N[N+](=O)[O-],,-4.36% (inactive)
Clc1cc(C(Cl)(Cl)Cl)cnc1Cl,,-2.43% (inactive)
O=Cc1ccc(Cl)cc1Cl,,8.03% (inactive)
CCCCc1c(C)nc(NCC)nc1OS(=O)(=O)N(C)C,,1.66% (inactive)
CC1C(=O)C[C@]2(C(C)C)C[C@H]12 (stereo not given in full),,6.31% (inactive)
O=S(=O)(O)C(F)(F)C(F)(F)C(F)(F)C(F)(F)F,,4.46% (inactive)
CCOC(=O)CBr,,4.06% (inactive)
CCn1cc[n+](C)c1,inactive,
[O-][Cl+]O,,2.57% (inactive)
O=C(O)C1(c2ccc3c(c2)OC[C@H](Cc2ccc(-c4ccccc4)cc2)[C@H]3O)CCCC1,27.3 µM (active),
C=COC(C)=O,,-0.674% (inactive)
Clc1cccc2ccccc12,,0.558% (inactive)
O=S(=O)(Cl)c1ccccc1,,7.66% (inactive)
CC(C)(CCl)C(=O)Cl,,1.17% (inactive)
CO/N=C(/C(=O)OC)c1ccccc1COc1ccccc1C,15.4 µM (active),
O=Cc1ccc2c(c1)OCO2,,3.71% (inactive)

# Target: Androgen receptor (Homo sapiens) (UniProt P10275)
# Sequence (P10275 whole entry, looked up): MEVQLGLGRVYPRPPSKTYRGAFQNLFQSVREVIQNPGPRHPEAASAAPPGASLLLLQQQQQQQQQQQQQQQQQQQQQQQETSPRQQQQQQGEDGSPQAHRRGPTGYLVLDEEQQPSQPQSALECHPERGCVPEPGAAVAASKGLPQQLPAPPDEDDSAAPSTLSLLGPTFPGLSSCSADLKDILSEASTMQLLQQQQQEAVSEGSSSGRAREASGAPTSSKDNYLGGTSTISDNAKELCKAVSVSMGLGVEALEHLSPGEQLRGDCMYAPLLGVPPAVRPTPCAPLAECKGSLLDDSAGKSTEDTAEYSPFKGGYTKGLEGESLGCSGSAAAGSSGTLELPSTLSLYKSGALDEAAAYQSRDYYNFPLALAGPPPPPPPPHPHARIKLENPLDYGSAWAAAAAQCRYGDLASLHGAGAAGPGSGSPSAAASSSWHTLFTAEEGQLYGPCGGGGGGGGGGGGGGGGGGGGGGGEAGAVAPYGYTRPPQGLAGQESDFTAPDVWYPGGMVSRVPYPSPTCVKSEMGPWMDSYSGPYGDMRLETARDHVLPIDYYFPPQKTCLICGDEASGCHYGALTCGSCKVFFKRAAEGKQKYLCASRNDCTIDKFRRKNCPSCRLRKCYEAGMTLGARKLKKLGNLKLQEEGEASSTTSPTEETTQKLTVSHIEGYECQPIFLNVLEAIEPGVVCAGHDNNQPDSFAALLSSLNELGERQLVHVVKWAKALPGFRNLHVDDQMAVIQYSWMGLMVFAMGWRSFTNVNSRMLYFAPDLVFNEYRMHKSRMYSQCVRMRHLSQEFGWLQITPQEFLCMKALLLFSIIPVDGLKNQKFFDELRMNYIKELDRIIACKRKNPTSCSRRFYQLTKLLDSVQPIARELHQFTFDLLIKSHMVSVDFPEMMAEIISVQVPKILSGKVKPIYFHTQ
# Test: qHTS assay to identify small molecule agonists of the androgen receptor (AR) signaling pathway in the presence of an antagonist (AID 1259381; calls by dose curve; also: nearly all actives have a fitted effect of over 15% in size)
# Details: MDA-kb2 MMTV-luciferase, AR agonist + nilutamide, 16 h; series mostly up to 92.4 µM; activation: at the top concentration
# How it was run: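 Reporter-gene luminescence from MDA-kb2 cells exposed 16hr at 37C (0% CO2) to 15-point compound titrations with 3.0uM final nilutamide as AR antagonist.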
row,Structure (SMILES),activation
1,c1cc2ccc3cccc4ccc(c1)c2c34,2.95% (inactive)
2,CCCCN(N=O)C(=N)N[N+](=O)[O-],-1.68% (inactive)
3,Cc1ccc(-c2c(Cl)nc(C#N)n2S(=O)(=O)N(C)C)cc1,-9.5% (inactive)
4,C/C(=C\c1ccccc1)[N+](=O)[O-],-10.7% (inactive)
5,CO/N=C(/C(=O)OC)c1ccccc1COc1ccccc1C,-10.8% (inactive)

# Tested on: not listed separately
# Test: qHTS assay to identify small molecule antagonists of the estrogen receptor beta (ER-beta) signaling pathway - cell viability counter screen (AID 1259382); also: nearly all actives have a fitted effect of over 55% in size; also: potency is read from the fitted curve at half-maximal effect;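 as to activity change, negative = cytotoxicity: HEK293T cells carrying ER-beta-UAS-bla reporter stimulated with estradiol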
# Details: ER-beta-UAS-bla HEK293T viability, CellTiter-Glo luminescence, 16 h; series mostly up to 92.4 µM; activity change, negative = cytotoxicity: at the top concentration
# How it was run: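 Viability is scored by CellTiter-Glo luminescence (30 min, room temperature) in ER-beta-UAS-bla HEK293T wells already read for reporter fluorescence. Compound exposure lasts 16 hr at 37C alongside 1nM 17-beta-estradiol in charcoal-stripped serum medium.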
Structure (SMILES),"activity change, negative = cytotoxicity",Potency
BrCC(Br)C1CCC(Br)C(Br)C1 (stereo not given),-3.83% (inactive),
Oc1ccc(Cl)c(Cl)c1Cl,-17.7% (inactive),
CCOC(=O)[C@]1(c2ccccc2)Oc2ccccc2[C@@H]1N,-23.3% (inactive),
CCCCN=C=O,4.19% (inactive),
[CH3][Sn]([CH3])([Cl])[Cl],4.77% (inactive),
CCOP(=O)(OCC)Oc1ccc([N+](=O)[O-])cc1,,inactive
CC(C)O.CC(C)O.OCCN(CCO)CCO.OCCN(CCO)CCO.[Ti],3.9% (inactive),
COc1nn(C(=O)NS(=O)(=O)c2ccccc2OC(F)(F)F)c(=O)n1C,5.27% (inactive),
CCOS(C)(=O)=O,9.81% (inactive),
Nc1nc(N)nc(N)n1,3.61% (inactive),
CCCCN(N=O)C(=N)N[N+](=O)[O-],3.36% (inactive),
Cc1ccc(-c2c(Cl)nc(C#N)n2S(=O)(=O)N(C)C)cc1,,27.3 µM (active)
Clc1cc(C(Cl)(Cl)Cl)cnc1Cl,1.45% (inactive),
CCCC(Cn1cncn1)c1ccc(Cl)cc1Cl (stereo not given),-24.2% (inactive),
O=Cc1ccc(Cl)cc1Cl,7.09% (inactive),
CCCCc1c(C)nc(NCC)nc1OS(=O)(=O)N(C)C,8.91% (inactive),
CCCCOC(=O)c1ccccc1C(=O)OCc1ccccc1,,inactive
CC1C(=O)C[C@]2(C(C)C)C[C@H]12 (stereo not given in full),-4.08% (inactive),
O=S(=O)(O)C(F)(F)C(F)(F)C(F)(F)C(F)(F)F,-0.372% (inactive),
CCOC(=O)CBr,5.17% (inactive),
CCn1cc[n+](C)c1,,inactive
[O-][Cl+]O,4.25% (inactive),
C/C(=C\c1ccccc1)[N+](=O)[O-],-23.9% (inactive),
CCCCCCCCOC(=O)c1ccc(C(=O)OCCCCCCCC)c(C(=O)OCCCCCCCC)c1,1.6% (inactive),
C=COC(C)=O,7.65% (inactive),
Clc1cccc2ccccc12,4.97% (inactive),
O=S(=O)(Cl)c1ccccc1,6.12% (inactive),
CC(C)(CCl)C(=O)Cl,7.03% (inactive),
CO/N=C(/C(=O)OC)c1ccccc1COc1ccccc1C,-8.92% (inactive),
O=Cc1ccc2c(c1)OCO2,-3.38% (inactive),
